The values that follow come from the supplement of paper PMC11732987, “Enantioselective OTUD7B fragment discovery through chemoproteomics screening and high-throughput optimisation” (Communications Chemistry, 2025).

A number with no mark means an inactive call.

The experiment deals with T1, VCPIP1 (UniProt Q96JH7).
T1 sequence (whole entry): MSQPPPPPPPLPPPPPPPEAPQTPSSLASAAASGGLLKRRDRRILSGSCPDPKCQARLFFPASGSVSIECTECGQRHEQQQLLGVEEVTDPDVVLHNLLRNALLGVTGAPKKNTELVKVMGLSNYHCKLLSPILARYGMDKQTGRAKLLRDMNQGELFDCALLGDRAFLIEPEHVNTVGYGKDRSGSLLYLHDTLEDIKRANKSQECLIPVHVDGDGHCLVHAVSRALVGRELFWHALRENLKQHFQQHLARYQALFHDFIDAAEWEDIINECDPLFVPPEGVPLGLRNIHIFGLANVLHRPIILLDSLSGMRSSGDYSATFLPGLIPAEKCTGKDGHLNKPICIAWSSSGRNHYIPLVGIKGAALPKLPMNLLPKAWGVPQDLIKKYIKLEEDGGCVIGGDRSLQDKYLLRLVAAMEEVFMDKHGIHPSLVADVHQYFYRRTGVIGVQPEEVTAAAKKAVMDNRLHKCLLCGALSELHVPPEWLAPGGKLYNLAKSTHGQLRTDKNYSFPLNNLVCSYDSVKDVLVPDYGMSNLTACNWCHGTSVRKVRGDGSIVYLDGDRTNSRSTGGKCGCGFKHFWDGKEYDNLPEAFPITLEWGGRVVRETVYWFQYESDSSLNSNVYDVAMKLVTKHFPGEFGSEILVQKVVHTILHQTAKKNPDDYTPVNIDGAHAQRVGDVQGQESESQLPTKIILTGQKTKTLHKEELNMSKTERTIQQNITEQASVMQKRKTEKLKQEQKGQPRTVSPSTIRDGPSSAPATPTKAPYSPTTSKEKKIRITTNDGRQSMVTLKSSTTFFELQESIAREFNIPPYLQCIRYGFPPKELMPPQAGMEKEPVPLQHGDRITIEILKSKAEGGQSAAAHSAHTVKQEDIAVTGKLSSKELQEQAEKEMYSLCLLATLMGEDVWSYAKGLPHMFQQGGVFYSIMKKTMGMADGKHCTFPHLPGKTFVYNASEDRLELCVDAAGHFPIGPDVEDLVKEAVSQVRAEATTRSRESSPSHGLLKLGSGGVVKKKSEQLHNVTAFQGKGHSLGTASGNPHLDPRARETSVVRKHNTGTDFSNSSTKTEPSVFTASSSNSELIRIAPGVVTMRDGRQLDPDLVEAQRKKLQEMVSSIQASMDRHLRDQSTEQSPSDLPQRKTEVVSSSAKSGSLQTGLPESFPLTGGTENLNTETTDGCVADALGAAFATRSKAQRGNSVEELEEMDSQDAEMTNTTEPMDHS
Briefly: log2 ratio of Biotin-Ahx-Ub-VS probe labelling (fragment/DMSO); higher = less target engagement (more negative = stronger competition), active = hit call of the paper (q ≤ 0.05, log2 ratio ≤ -1). The following applies: compound concentration: 200 uM; treatment time: 3 h. The protocol:
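Competitive ABPP in HEK293T cell lysate. Lysates were treated with each chloroacetamide fragment at 200 µM for 3 h, then with Biotin-Ahx-Ub-VS (0.5 µM, 1 h), NeutrAvidin-enriched and analysed by diaPASEF LC-MS/MS. Protein LFQ was median-normalised; average log2 ratio is fragment/DMSO from an unpaired t-test (n=3 treated, n=44 DMSO). Hits: q ≤ 0.05, log2 ratio ≤ -1, unique peptides ≥ 2.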
In the case of `O=C(CCl)N(C1CCCC1)C1CCS(=O)(=O)C1` (stereo not given), the “log2 ratio of Biotin-Ahx-Ub-VS probe labelling” value (“log2 ratio” for short) is -0.0269.
Consider `CS(=O)(=O)N1CCCN(C(=O)CCl)CC1`, for which the “log2 ratio” value was -0.326.
The figure for `CCN(C(=O)CCl)C1CCCCC1` is -0.114; for `Cl.O=C(CCl)NCc1cc2c(nc1O)CCCC2` it is -1.56 (active); for `CN1c2ccccc2C(NC(=O)CCl)CS1(=O)=O` (stereo not given) it is -2.14 (active).
The figure for `CCN(C(=O)CCl)C1CCS(=O)(=O)C1` (stereo not given) is 0.0777; for `CC1CN(c2ccc(NC(=O)CCl)cc2)CC(C)O1` (stereo not given) it is -0.624; for `O=C(CCl)NC1CCN(C(=O)C2CCCCC2)CC1` it is -0.826.
The value for `O=C(CCl)N[C@H]1CC[C@@H](CO)CC1` was -1.4 (active); that for `O=C(O)C1Cc2ccccc2CN1C(=O)CCl` (stereo not given) was -0.368; that for `Cc1cc(NC(=O)CCl)n(-c2ccccc2)n1` was -0.6.
On to `O=C(CCl)N1CCC(OCc2ccccc2F)CC1`, for which the “log2 ratio” value was -2.86 (active).
Consider `CC(O)CC1CCN(C(=O)CCl)CC1` (stereo not given), for which the “log2 ratio” value was -0.106.
With `CN(C)C(=O)c1ccc(CNC(=O)CCl)cc1`, the “log2 ratio” value was -0.952.
`CN(C(=O)CCl)c1nc2ccccc2s1`: the “log2 ratio” value is -0.54.
On to `CN(C)S(=O)(=O)c1ccccc1CNC(=O)CCl`, for which the “log2 ratio” value was -1.15 (active).
The figure for `O=C(CCl)N1CC2(CCOCC2)C1` is -0.356.
`COc1cc(Cl)c(C)cc1NC(=O)CCl`: the “log2 ratio” value is -1.24 (active).
The figure for `Cl.O=C(CN1CCN(C(=O)CCl)CC1)Nc1ccc(F)cc1` is -0.257; for `O=C(CCl)NCc1ccc(N2CCOCC2)nc1` it is -2 (active).
With `CC(NC(=O)CCl)c1noc(Cc2ccccc2)n1` (stereo not given), the “log2 ratio” value is -1.42 (active).
As for `N#Cc1ccc(CNC(=O)CCl)cc1`, the “log2 ratio” value is -1.31 (active).
The value for `O=C(CCl)NCCc1cccc2ccccc12` was -1.04 (active); that for `O=C(CCl)NC1(c2ccc3c(c2)OCCO3)CCCC1` was -0.7; that for `CN(CCC(O)c1ccc(Br)cc1)C(=O)CCl` (stereo not given) was -2.63 (active).
For the molecule `NS(=O)(=O)c1ccc(Cl)c(NC(=O)CCl)c1`, the “log2 ratio” value was -2.53 (active).
The value for `O=C(CCl)N1CCN(c2nc3ccccc3o2)CC1` was -0.288.
Consider `C#Cc1cccc(NC(=O)CCl)c1`, for which the “log2 ratio” value is -2.17 (active).
Consider `O=C(CCl)N1CCc2ccccc2C(O)C1` (stereo not given), for which the “log2 ratio” value is -0.506.
Regarding `Cl.O=C(CCl)N1CCC(Cc2nccs2)C1` (stereo not given), the “log2 ratio” value was -2.29 (active).
The value for `Cc1noc(N2CCN(C(=O)CCl)CC2)n1.Cl` was 0.15.
In the case of `CCc1c[nH]c(CNC(=O)CCl)n1.Cl`, the “log2 ratio” value was -0.554.
In the case of `O=C(CCl)NCCc1ccc(F)cc1`, the “log2 ratio” value was -0.91.
Consider `O=C(CCl)N1CC=C(c2c[nH]c3ccccc23)CC1`, for which the “log2 ratio” value is -2.41 (active).
`O=C(CCl)N1c2ccccc2NC(=O)C12CCCC2`: the “log2 ratio” value was -0.744.
The figure for `Cl.Cn1c(CNC(=O)CCl)nc2cccnc21` is -0.977; for `O=C(CCl)N1CCC(C(O)c2ccc(F)cc2)CC1` (stereo not given) it is -0.764.
As to `Cc1nnc(C(NC(=O)CCl)c2ccccc2)n1C` (stereo not given), the “log2 ratio” value is 0.452.
The value for `O=C(CCl)N1CCCC2CCCCC21` (stereo not given) was -2.13 (active); that for `CNC(=O)C1CCN(C(=O)CCl)CC1` was -0.28.
